Screening data deposited in PubChem BioAssay by National Center for Advancing Translational Sciences (NCATS).
ClpP mod = qHTS Assay for Activators of ClpP. ATP-dependent Clp protease proteolytic subunit (Bacillus subtilis (strain 168)), P80244. purified B. subtilis ClpP, FRET peptide cleavage, 20 min. Potency, µM (highest dose often 57.5 µM), inactives show at the top dose activity change, negative = active. 1.9% of 340,000 active; active means well fitted falling curve with a large enough effect; inconclusive means small, poorly fitted or top-dose-only effect; inactive means no such curve, though single readings can be large or run the other way; further: the source files actives as falling curves though it sought activators and does not explain the sign; nearly all actives have a fitted effect of over 65% in size
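Buffer: 100 mM Tris/HCl pH8, 100 mM KCl, 0.05% low protease BSA, 2.5% glycerol, 0.01% Tween-20. ClpP 10 microg/mL final; 20 min RT; delta FRET normalized to ADEP and DMSO controls.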
PINK1 expr mod = PINK1 expression modulation | PINK1 immunofluorescence, high-content cytometry, 24 h | Potency, µM (titrated, usually from 76.6 µM), for the others: at the highest dose activation (PINK1 increase), usual class: activators | 0.2% of 410,000 active | AID 624263; active means well fitted activation curve with a large enough effect; inconclusive means small, poorly fitted or top-dose-only effect; cell line not stated here; further: % of control where 0% means no effect; nearly all actives have a fitted effect of over 65% in size
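Measures PINK1 amount and localization on or inside mitochondria by immunofluorescence. Stable cells get compounds at 5 concentrations for 24 hours before fixation and staining; CCCP controls included.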
VP16 counter = counter-screen for ROR gamma inhibitors: Gal4-VP16 reporter | Drosophila S2 Gal4-VP16 UAS-luciferase, luminescence, 20 h | Potency, µM (titrated, usually from 53.6 µM), inactives show at the highest dose activity, negative = inhibition, actives largely listed as inhibitors | 3.5% of 310,000 active | AID 2546;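 further: Gal4-VP16 expression switched on by copper sulfate through the metallothionein promoter; on the % scale 0 is the no-effect control and ±100 the full control effect; nearly all actives have a fitted effect of over 50% in size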
Sfp PPTase inh = inhibitors of Bacillus subtilis Sfp phosphopantetheinyl transferase; Q9F4F7; Biochemical Sfp PPTase activity, qHTS; Potency, µM, for inactives: largest response in the series, negative = inhibition, most hits filed as inhibitors; 3.5% of 310,000 active;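 further: the enzyme is Sfp with the accession as filed and its product quenches rhodamine fluorescence; 0% = enzyme reaction without inhibitor and -100% = no enzyme wells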
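Fluorescence-quenching assay: 15 nM Sfp-PPTase preincubated 15 min at room temperature with compound, then 5 uM rhodamine-CoA and 12.5 uM BHQ-2-labelled YbbR peptide added. Fluorescence (ex 525/em 598 nm) read at start and after 30 min; difference gives rate.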
Epigenetic derep = epigenetic control regulation, reporter derepression | murine LDR cells, GFP reporter derepression, 30 h | 0.2% of 280,000 active | Potency, µM (titrated, usually from 53.9 µM), for the others: at the top dose GFP activation, usual class: activators; further: % of control where 0% means no effect; nearly all actives have a fitted effect of over 60% in size
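Readout is the number of GFP-expressing murine LDR cells, counted by cytometry following washing. Cells were treated with compound for 30 h at 37 C; the stably integrated CMV-GFP locus is normally silent.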
RORg inh = blocks mouse ROR gamma transcriptional activity. P51450. Drosophila S2 Gal4-RORgamma UAS-luciferase reporter, 20 h. Potency, µM (series often up to 53.6 µM), without a hit: at the top dose activity change, negative = inhibition, hits mostly inhibitors. 5.4% of 310,000 active; further: on the % scale 0 is the no-effect control and ±100 the full control effect; nearly all actives have a fitted effect of over 60% in size
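Drosophila Schneider cells stably carrying a metallothionein-driven Gal4 DBD–ROR gamma fusion and a UAS-Photinus luciferase reporter were exposed to compound for 1 hr, then induced with copper sulfate (700 uM final) for 20 hr at ambient temperature before luminescence reading.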
* hit, by the source's call; ? = inconclusive; · = no result shown; ! = not confirmed by another sample; [ ] = dose if it differs, or a comment. Shown are actives, neighbours in structure and some others; about 8.1% of the full set was active somewhere. Unless noted, the call rests on the fitted dose curve; in most records, active means well fitted curve in the direction sought with a large enough effect; inconclusive means small, poorly fitted or top-dose-only effect, or another doubt; inactive means no such curve, though single readings can be large; an effect the other way counts as inactive or inconclusive. Potency means the concentration at half of the fitted maximal effect.

SMILES | ClpP mod | PINK1 expr mod | VP16 counter | Sfp PPTase inh | Epigenetic derep | RORg inh
CCn1c2ccccc2c2nnc(SC3CCOC3=O)nc21 (stereo not drawn) | 0% | 0% | · | · | · | ·
Cc1oc(-c2cccc(Cl)c2)nc1CN1CCC(C(=O)NCc2ccc(F)cc2)CC1 | 0% | -1% | · | · | 0% | ·
Cc1snc2sc(C(=O)c3ccc(F)cc3)c(N)c12 | · | -1% | 16% | 40µM* | 0% | 21%
Cc1ccc(N(C)C(=O)Cn2nc(Cc3ccncc3)c3ccccc3c2=O)cc1C | -2% | 0% | · | · | 0% | ·
CC(C)CC(=O)NC1CC(=O)N(c2ccc3c(c2)OCCO3)C1 (stereo not drawn) | -8% | 2% | · | · | 0% | ·
COc1ccc(-n2ccnc(NCc3ccc(Cl)cc3)c2=O)cc1 | -8% | 2% | · | · | 2% | ·
COc1ccc(-c2nc3c4ccccc4n(CC(=O)N4CCN(c5ccccc5F)CC4)c(=O)n3n2)cc1 | -2% | 5% | · | · | 13% | ·
O=C(CCl)N1c2ccccc2CCc2ccccc21 | · | · | ? | -9% | · | 11µM*
O=C(NNc1nc(-c2ccccc2)cs1)c1ccccc1 | -4% | 2% | 4µM* | 45µM* | -1% | 5µM*
COc1ccccc1CNC(=O)CS(=O)Cc1nc(-c2ccc(OC)c(OC)c2)oc1C (stereo not drawn) | 32µM*! | -1% | 12% | 10% | -1% | -27%
O=C(CC(Cl)(Cl)Cl)N1CCN(/[N+]([O-])=N/Oc2ccc([N+](=O)[O-])cc2[N+](=O)[O-])CC1 | · | 0% | · | · | · | ·
Cc1ccc(CNC(=S)NC2CCCCC2)cc1 | 1% | 2% | 4µM* | 31% | · | 4µM*
CC(C)(C)c1ccc(C(=O)/C=C2\NC(=O)CS2)cc1 | -4% | 4% | 10µM* | 2% | -2% | 3.2µM*
Cc1ccc(C(=O)NC(=S)NNC(=O)CC#N)cc1 | · | -2% | 3% | 18% | 0% | 10µM*
Cc1ccc(NC(=O)c2nc[nH]c2C(=O)N2CCc3ccccc3C2)cc1 | 28% | 1% | · | · | · | ·
COc1cccc(Cn2c(=O)n(CC3CCC(C(=O)N4CCCCC4)CC3)c(=O)c3sccc32)c1 (stereo not drawn) | 1% | -1% | · | · | 0% | ·
Cc1cc(O)cc(C)c1Cl | 0% | 2% | -2% | 21% | -1% | 32%[10 µM]
O=C(c1ccc(Cl)c(S(=O)(=O)N2CCOCC2)c1)N1CCOCC1 | 32µM* | 2% | 0% | 12% | · | 14%
O=C(Nc1ccc2[nH]ccc2c1)c1ccccc1 | · | 0% | ? | 29% | -1% | ?
O=C(O)c1cc(C(=O)O)c(C(=O)N(Cc2cccc(Oc3ccccc3)c2)[C@H]2CCCc3ccccc32)cc1C(=O)O | · | · | 3% | 14% | · | 2%
N#Cc1c(NC2CCCCC2)nc(-c2ccco2)c2c1CCCC2 | 7.1µM* | 8% | 10% | ? | 0% | -20%
Cc1ccccc1C(=O)Nc1sc(C)c(C)c1C(=O)c1ccccc1 | -3% | 3% | 8% | 32µM* | 2% | 5%
Cc1ccccc1C(=O)Nc1sc2c(c1C(=O)O)CCC2 | · | 4% | 2% | 12% | 0% | 13%
COc1cc(OC)c(OC)cc1/C=N/Nc1nc2ccccc2[nH]1 | -11% | -1% | -2% | 21% | -1% | -30%
CCOc1c(OC(C)=O)ccc(/C=C/c2ccc3cccc(OC)c3n2)c1[N+](=O)[O-] | 1% | 11% | -5% | 4% | -4% | ?
SMILES | ClpP mod | PINK1 expr mod | VP16 counter | Sfp PPTase inh | Epigenetic derep | RORg inh
CN1CCc2nc(SCC(=O)Nc3cccc(F)c3)c(C#N)c(-c3cccs3)c2C1 | -1% | 6%[38.3 µM] | -1% | 79µM* | 1% | 9%
CC(/C=C/C(=O)c1ccc(C)cc1)=C\c1ccccc1 | 1% | 9% | -7% | ? | -2% | -16%
O=[N+]([O-])c1cccc(-c2n[nH]c(=S)n2-c2ccc(Br)cc2)c1 | · | -2% | 0% | -5% | -1% | 10µM*
CCOC(=O)C1CCCN(c2ncnc3c2nnn3C)C1 (stereo not drawn) | -1% | -1% | · | · | 1% | ·
Cc1sc(NC(=S)NC(=O)CCc2ccccc2)c(C(N)=O)c1C | 28µM* | 9% | -9% | -21% | 2% | -10%
COc1ccccc1N1C(=O)C(Cl)=C(Nc2ccccc2O)C1=O | · | 2% | 6% | 40µM* | 13% | -4%
O=C(Nc1ccccc1Br)C1CCCN(S(=O)(=O)c2cccc3nsnc23)C1 (stereo not drawn) | -2% | 0% | · | · | 4% | ·
O=C(NCCS(=O)(=O)N1CCN(c2ccccc2F)CC1)c1ccccc1C(F)(F)F | -1% | 1% | · | · | -2% | ·
CCOC(=O)c1c(NC(=O)C(C)N2CCN(C(=O)c3ccco3)CC2)sc2c1CCCC2 (stereo not drawn) | ? | 12% | 11µM* | -26% | -4% | -35%
NC(=O)NC(=O)COC(=O)CCCSc1nc2ccccc2s1 | -5% | 0% | 8.9µM* | -3% | 0% | 11µM*
COc1ccc(/C=C2\NC(=O)C(C=NCc3ccccc3)=C2O)cc1 | -1% | 11% | -18% | 10% | 1% | -16%
CCCCCc1ccc(-c2ccc(/C=C/C(=O)O)cc2)nc1 | ? | -1% | ? | 14% | 0% | -38%[10 µM]
Cc1oc(-c2ccc(Cl)cc2)nc1CS(=O)CC(=O)NCc1ccc(Cl)cc1 (stereo not drawn) | -8% | 0% | · | · | -1% | ·
O=C(N/N=C/c1cc(Cl)cc([N+](=O)[O-])c1O)c1cc(-c2ccccn2)nc2ccccc12 | 1% | 3% | 10µM* | 0% | 0% | 5.6µM*
NN1C(=O)/C(=C\c2ccco2)SC1=S | · | 0% | 14% | 3.2µM* | 1% | 3%
COC(=O)c1ccc(Oc2c(Cl)cccc2[N+](=O)[O-])cc1 | 1% | 2% | -28% | -8% | -1% | 7.9µM*
Cc1ccc(CNS(=O)(=O)c2c(C)nc3sc(C)cn3c2=O)cc1 | 28µM* | -1% | · | · | -2% | ·
CN(C)CCCN(C(=O)c1ccc([N+](=O)[O-])o1)c1nc2cc3c(cc2s1)OCO3 | -1% | 2% | ? | -4% | · | 13µM*
CC(=O)SC(C[N+](=O)[O-])c1cn(C(C)=O)c2ccccc12 (stereo not drawn) | ? | -5% | ? | 10µM* | 0% | 11µM*
CN1/C(=C\C(=O)c2cccs2)Sc2ccccc21 | -3% | 0% | -25% | 50µM* | 0% | ?
S=c1[nH]nc(Nc2cccc(Cl)c2)s1 | -3% | 0% | -9% | 40µM* | 0% | -38%
CC1=CC(C)(C)n2c(O)c(N=NC(N)=S)c3cccc1c32 | 0% | 1% | 2µM* | 0% | 1% | 1.1µM*
CN(C)/C=N/c1cc(=O)[nH]c(=O)n1CC1CC1 | -1% | 0% | -5% | 23% | 0% | -4%
CC1(C)CCc2cc(-c3ccnc(=S)[nH]3)ccc2O1 | · | 7% | 3.2µM* | 4% | 1% | 1.8µM*
COc1ccc(S(=O)(=O)N(CCC(=O)O)Cc2ccccc2)cc1 | 0% | 2% | -6% | 27% | 0% | 5%
O=C(/C=C/c1cccc(OCc2ccccc2)c1)c1cccnc1 | · | 9% | ? | 50µM* | 1% | -103%
Cc1cccn2cc(CNC(=O)CC3CCCC3)nc12 | 32µM* | 1% | 8% | 28% | -1% | -12%
